Screening results deposited in PubChem by National Center for Advancing Translational Sciences (NCATS).
This is a sample that favours compounds with a hit; in the whole collection about 9.2% have one here.
SMN2 splice up: qHTS Assay for Enhancers of SMN2 Splice Variant Expression | HEK293 SMN2-luciferase splicing reporter, luminescence, 30-36 h | 2.8% of 210,000 active | Potency, µM (top dose mostly 46.1 µM), for inactives: at the highest dose activity change, positive = activation, actives largely listed as activators; note: % of control where 0% means no effect; nearly all actives have a fitted effect of over 55% in size
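qHTS luciferase splicing reporter: luminescence rises when SMN2 exon 7 is included in transfected HEK293 cells. Compound exposure lasted 30-36 h at 37C, with 4.5 mM final sodium butyrate as control, followed by a ONE-Glo read.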
FLuc modulator: qHTS profiling assay for firefly luciferase inhibitor/activator using purifed enzyme and Km concentrations of substrates (counterscreen for miR-21 project); Potency, µM (doses to about 57.5 µM), for the others: at the top dose activity change, negative = inhibition, most hits filed as inhibitors; Luciferin 4-monooxygenase (Photinus pyralis), P08659; 6.9% of 360,000 active; purified FLuc, Km substrates, luminescence inhibition; AID 588342, 2011;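 note: plate controls were vehicle for no effect and reference inhibitor for full effect; nearly all actives have a fitted effect of over 55% in size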
Target sequence (P08659 whole entry, looked up): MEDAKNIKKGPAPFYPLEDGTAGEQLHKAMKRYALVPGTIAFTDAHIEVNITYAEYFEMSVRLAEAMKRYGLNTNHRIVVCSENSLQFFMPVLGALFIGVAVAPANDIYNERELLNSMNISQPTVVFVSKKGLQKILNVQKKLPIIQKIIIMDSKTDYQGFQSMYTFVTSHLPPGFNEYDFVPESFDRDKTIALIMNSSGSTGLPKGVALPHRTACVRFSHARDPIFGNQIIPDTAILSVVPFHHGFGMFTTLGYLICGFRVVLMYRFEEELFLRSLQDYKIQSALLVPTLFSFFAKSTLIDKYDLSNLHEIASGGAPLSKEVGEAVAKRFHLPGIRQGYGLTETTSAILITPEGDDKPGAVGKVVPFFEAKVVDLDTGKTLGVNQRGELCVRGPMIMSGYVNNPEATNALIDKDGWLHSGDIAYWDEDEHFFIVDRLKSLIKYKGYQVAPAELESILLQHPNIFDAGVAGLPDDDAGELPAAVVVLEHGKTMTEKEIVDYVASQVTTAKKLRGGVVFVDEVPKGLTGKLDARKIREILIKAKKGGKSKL
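Biochemical qHTS of compounds, final roughly 60 µM downward over six points, against 10 nM purified firefly luciferase using Km concentrations of substrates (10 uM D-luciferin, 10 uM ATP) in Tris acetate pH 7.5 buffer; luminescence output.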
ELG1 genotox: qHTS screen for small molecules that induce genotoxicity in human embryonic kidney (HEK293T) cells expressing luciferase-tagged ELG1 | Potency, µM (top dose mostly 46 µM), inactives show top-dose activity change, positive = activation, hits mostly activators | HEK293T ELG1-luciferase reporter, luminescence, 16 h | 1.3% of 330,000 active; note: % of control where 0% means no effect; nearly all actives have a fitted effect of over 60% in size
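Cells (2,000/well) expressing the ELG1-luciferase fusion are dosed by pin tool and kept 16 hr at 37 °C, 5% CO2. Signal comes from ONE-Glo luciferase reagent after 30 min at room temperature.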
ELG1 DNA repair: qHTS screen for small molecules that inhibit ELG1-dependent DNA repair in human embryonic kidney (HEK293T) cells expressing luciferase-tagged ELG1. HEK293T ELG1-luciferase reporter, luminescence, 16 h; DNA damage induced by 5-fluorouridine. Potency, µM (titrated, usually from 46.1 µM), without a hit: top-dose activity change, negative = inhibition, hits mostly inhibitors. AID 504467, 2011. 2.3% of 330,000 active; note: % is set by controls: 0 for no effect and ±100 for the full control effect; nearly all actives have a fitted effect of over 55% in size
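HEK293T cells expressing luciferase-tagged ELG1 (2,000/well) received 5-Fluorouridine plus compound or DMSO for 16 hr at 37 °C. Luciferase was read by ONE-Glo luminescence after 30 min at room temperature.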
Rab9 prom act: qHTS Assay for Rab9 Promoter Activators | 2.8% of 320,000 active | Huh7 Rab9 promoter-luciferase reporter, luminescence, 24 h | AID 485297, 2010 | Potency, µM (titrated, usually from 9.22 µM), without a hit: at the top dose activation, negative = inhibition, usual class: activators; note: % of control where 0% means no effect; nearly all actives have a fitted effect of over 60% in size
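Steps: seed 1500 Huh7 Rab9-luc cells per well, rest 2 h at 37 °C; add compound in DMSO; incubate 24 h; add luciferase reagent, 10 min ambient; read luminescence.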
NPC1 prom act: qHTS Assay for NPC1 Promoter Activators | Huh7 NPC1 promoter luciferase reporter, 24 h | AID 485313, 2010 | 2.4% of 320,000 active | Potency, µM (series often up to 9.22 µM), for the others: top-dose activation, usual class: activators; note: % of control where 0% means no effect; nearly all actives have a fitted effect of over 60% in size
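Stable NPC1-promoter luciferase Huh7 line; cpd (DMSO) 24 h, 37 °C, 5% CO2; Amplite luciferase reagent 10 min RT; luminescence readout. qHTS format.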
* marks the source's active call; other numbers are inactive results; ? = inconclusive; . = not tested or not shown; [ ] = another dose, or the depositor's remark. Calls come from the whole dose curve; as a rule, active = well fitted curve in the direction sought with a large enough effect; inconclusive = small, poorly fitted or top-dose-only effect, or another doubt; inactive = no such curve, though single readings can be large; an effect the other way counts as inactive or inconclusive. Potency is the fitted concentration of half-maximal effect.

SMILES | SMN2 splice up | FLuc modulator | ELG1 genotox | ELG1 DNA repair | Rab9 prom act | NPC1 prom act
COc1ccccc1-c1noc(CSc2nnc(Cc3ccccc3)n2-c2ccc(C)c(C)c2)n1 | 2% | -21% | . | . | . | .
CCOc1ccc2nc(N3CCCC(C(=O)Nc4ccc(OC)cc4)C3)sc2c1 (stereo not given) | 22% | 1.5µM* | . | . | . | .
O=C(Nc1ccccc1)N1CCCC2(CCNCC2)C1 | 3% | . | . | . | . | .
COc1ccc(-n2c(-c3ccc(Cl)cc3)c[n+]3c2CCCCC3)cc1 | . | -1% | -10% | 5.8µM* | -36% | -17%
COC(=O)C1=C(C(=O)OC)[C@@H]2N(C)c3ccc(OC)cc3[C@@]23C[C@@H](C(=O)OC)N(C(C)=O)C3=N1 | 10%[9.22 µM] | . | . | . | . | .
Cc1ccc(C(=O)N(Cc2ccc(N(C)C)cc2)CC2CCCO2)cc1 (stereo not given) | -1% | -7% | . | . | . | .
CCCOC(=O)c1cccc(Nc2nc(C(=O)OCC)nc3ccccc23)c1 | -14% | -14% | . | . | . | .
O=C(O)c1ccc(NC(=O)c2cn(-c3ccccc3)nc2-c2ccccc2)cc1 | ? | 1.2µM* | 11% | ? | 28% | 23%
Cc1ccc(NC(=O)Cc2ccc(Cl)cc2)cc1S(=O)(=O)N1CCCCCC1 | . | 2% | -5% | 11µM* | -17% | -2%
COc1cc(C2C(=O)N(C3CCCCC3)CC(=O)N2Cc2ccc(C)cc2)ccc1OC(C)C (stereo not given) | . | -5% | . | . | . | .
CCCOc1cccc(/C=N/NC(=O)c2csc(C)c2C)c1 | -25% | 4.8µM* | 6% | 3% | 10% | 22%
COC(=O)c1sccc1NC(=O)Nc1ccc(C)c(C)c1 | . | 0.48µM* | 2.3µM* | ? | ? | 2%
COc1ccccc1NC(=O)CSc1nnc(NC(=O)c2ccco2)s1 | . | 15µM* | 14% | 28% | 8% | -1%
O=C(c1ccc2c(c1)N(Cc1ccccc1F)C(=O)c1ccccc1S2(=O)=O)N1CCC(Cc2ccccc2)CC1 | 0% | -3% | . | . | . | .
COc1ccc(-c2cc3nc(C)cc(-c4ccc(OC)cc4)n3n2)cc1 | . | ? | 3% | 1% | -1% | 1%
COc1cc(C(=O)N/N=C(\C)c2ccccn2)cc(OC)c1OC | . | 7% | 6% | 3% | 4% | -3%
CCc1ccc(CSc2nc(-c3ccc(OC)cc3)nc3c2Cc2c(CO)cnc(C)c2O3)cc1 | . | -1% | . | . | . | .
COc1ccc(Cn2c(=O)c3oc4ccccc4c3n(CC(=O)Nc3c(C)cccc3C)c2=O)cc1 | . | -1% | . | . | . | .
CCNC(=S)Nc1ccc(OCc2nc3ccccc3s2)cc1 | . | 12µM* | ? | ? | 4µM* | 3.5µM*
COC(=O)c1ccc2c(=O)n(CC3CCCO3)c(SCC(=O)Nc3ccccc3OC)nc2c1 (stereo not given) | 6% | 6.7µM* | 0% | ? | -4% | 4%
COc1ccc(C(=O)Nc2nc(N)n(-c3ccccc3)n2)cc1OC | -2% | -10% | 0% | -13% | -6% | 9%
COc1ccc(CNC(=O)C(c2ccco2)N(Cc2ccccc2)C(=O)Cc2cccs2)cc1 (stereo not given) | 12% | 0% | -10% | 18µM* | -1% | -1%
C/C(CC(=O)Nc1ccc2c(c1)OCCO2)=N\NC(=O)COc1ccccc1 | . | ? | 7% | ? | 1% | -3%
Cc1ccc(NC(=O)Nc2cccc(C)n2)c(C)c1 | . | ? | ? | ? | ? | 22%
CN1CCN(CC(O)COc2ccc(C34CC5CC(CC(C5)C3)C4)cc2)CC1 (stereo not given) | -12% | -19% | ? | -15% | -4% | 2%
SMILES | SMN2 splice up | FLuc modulator | ELG1 genotox | ELG1 DNA repair | Rab9 prom act | NPC1 prom act
c1coc(-c2nnc(-c3cccs3)o2)c1 | 11µM* | ? | ? | ? | ? | ?
Cc1cc(C)c2nc(NC(=O)c3cc(C)on3)sc2c1 | -9% | ? | 15% | ? | -1% | -5%
O=C(O)c1cc(NN=C2CCN(Cc3ccccc3)CC2)ccc1Cl | . | ? | ? | ? | 2.8µM* | 4µM*
CCOC(=O)c1cc(C)n(CC2CCC(C(=O)Nc3ccc(C)cc3)CC2)c1C (stereo not given) | . | -3% | . | . | . | .
N#Cc1c(NC(=O)c2ccc(-c3ccccc3[N+](=O)[O-])o2)sc2c1CCCC2 | -30% | 11µM* | 1% | ? | 14% | -2%
CC(/C=C/c1ccccc1)=N\Nc1ccccc1[N+](=O)[O-] | 19% | 7.6µM* | 14% | ? | ? | 4µM*
O=C(Nc1ccccc1)c1ccc(S(=O)(=O)N2CCOCC2)cc1 | -13% | -7% | 6% | 5% | 1% | 2%
CCC(C)NC(=O)CNC(=O)c1nn(-c2ccc(OC)cc2)c(=O)c2ccccc12 (stereo not given) | . | -11% | -3% | 2% | -1% | -3%
COc1ccccc1C(=O)Nc1ccc(NC(=O)C2CCCCC2)nc1 | . | ? | 0% | 1% | 7% | -3%
COC(=O)Cc1ccc(NC(=S)N2CCC(Cc3ccccc3)CC2)cc1 | . | 4.8µM* | -3% | 1% | 8% | 1%
COc1ccc2c(c1)c(C(=O)N/N=C/c1cn(C)c3ccccc13)c(C)n2C | . | ? | -3% | -3% | 1% | 3%
COc1cc(C2=N/C(=C\c3ccccc3)C(=O)O2)cc(OC)c1OC | -2% | . | . | . | . | .
COc1ccc(C(=O)OCC(=O)c2c[nH]c3ccccc23)c(OC)c1 | . | . | 7% | ? | . | .
COc1cccc2c(=O)c(C(=O)NCc3cccs3)c[nH]c12 | ? | 9.5µM* | ? | ? | 3.5µM* | ?
COc1ccc2oc(C(=O)N3CCN(S(=O)(=O)c4cccc([N+](=O)[O-])c4)CC3)c(C)c2c1 | . | 2% | -14% | 7.3µM* | -2% | -1%
CCCCC(c1nnnn1C(C)C)N1CCN(C(=O)c2ccco2)CC1 (stereo not given) | . | 2% | 18% | 13% | 0% | -2%
COc1cccc(C(=O)Nc2ccc3c(c2)CCCN3C(=O)c2cccs2)c1OC | . | 9.5µM* | -5% | ? | 14% | 5%
O=C(Nc1ccc(CN2CCCCC2)cc1)Nc1ccccc1Cl | ? | 17µM* | 17% | ? | 28% | 22%
COc1ccc(-c2cc(-c3nnc(COC(=O)c4ccncc4)o3)c3ccccc3n2)cc1OC | -5% | ? | -17% | 18µM* | -1% | 0%
N/C(=N\OC(=O)COc1ccc(Cl)cc1Cl)c1ccncc1 | . | 3µM* | ? | ? | 0.63µM* | 2.8µM*
Cc1ccc(CNC(=O)c2ccc(NC(=O)c3nsc4ccccc34)cc2)cc1 | . | 6.7µM* | . | . | . | .
CCOC(=O)c1csc(N/N=C2\CCCc3ccccc32)n1 | . | ? | -12% | -2% | 1% | -1%
